PubChem BioAssay (Tox21)
“And” between values parts separate entries of the source, which are not always exact repeats. Equal values may be shown once. Results filed as inconclusive are left out. Where a structure was tested more than once in an assay, its records may differ in their call. The source made the active and inactive calls. Unless noted, calls come from the whole dose curve; as a rule, active = well fitted curve in the direction sought with a large enough effect in the repeat runs; inconclusive = weak or mixed curves; inactive = no such curve, though single readings can be large; an effect the other way counts as inactive or inconclusive.

Experiments:
[1] = target: Luciferin 4-monooxygenase (Photinus pyralis) (UniProt P08659); experiment: qHTS assay to identify small molecule inhibitors of firefly luciferase (AID 1224835); note: nearly all actives have a fitted effect of over 25% in size; note: potency is the fitted concentration of half-maximal effect
Procedure, shortened: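 Biochemical qHTS: compounds run as interplate titrations against purified firefly enzyme, with D-luciferin and ATP each at its KM concentration. Light output recorded by CCD imaging.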

[2] = qHTS assay to identify small molecule antagonists of the constitutive androstane receptor (CAR) signaling pathway - cell viability counter screen (AID 1224837); note: nearly all actives have a fitted effect of over 45% in size; note: potency is the fitted concentration of half-maximal effect
Procedure, shortened: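 HepG2 cells stably carrying hCAR and CYP2B6-2.2kb reporter, stimulated with 50 nM CITCO and compounds at 15 concentrations for 23 h at 37 C. Viability measured by CellTiter-Fluor fluorescence.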

[3] = target: Nuclear receptor subfamily 1 group I member 3 (Homo sapiens) (UniProt Q14994); experiment: qHTS assay to identify small molecule antagonists of the constitutive androstane receptor (CAR) signaling pathway (AID 1224838); note: nearly all actives have a fitted effect of over 40% in size; note: potency is the fitted concentration of half-maximal effect
Procedure, shortened: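 HepG2 cells stably carrying hCAR and a CYP2B6-2.2kb luciferase reporter, seeded 4 hrs before compound (15 concentrations). Stimulated with 50 nM CITCO for 24 hr at 37 C. ONE-Glo luminescence read after 30 min at room temperature.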

[4] = target: Nuclear receptor subfamily 1 group I member 3 (Homo sapiens) (UniProt Q14994); experiment: qHTS assay to identify small molecule agonists of the constitutive androstane receptor (CAR) signaling pathway (AID 1224839); note: nearly all actives have a fitted effect of over 15% in size; note: potency is the fitted concentration of half-maximal effect
Procedure, shortened: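 Compounds tested at 15 concentrations on HepG2 cells stably harbouring hCAR and CYP2B6-2.2kb reporter constructs, co-treated with PK11195 (0.75 uM final), 24 h at 37 C; luminescent reporter signal quantified.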

[5] = qHTS assay to identify small molecule antagonists of the estrogen related receptor signaling pathway with the pleiotropic PPARgamma coactivator (PGC) from Tox21 10K library - cell viability counter screen (AID 1224840; active = well fitted cell-killing curve with a large enough effect in the repeat runs, not every such curve was filed as active; note: nearly all actives have a fitted effect of over 40% in size; note: potency is the fitted concentration of half-maximal effect)
Procedure, shortened: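 PGC/ERR cells (2,000/well) plated 6 h, then compound-treated for 17.5 h at 37 C. Viability measured by CellTiter-Fluor fluorescence after 30 min at 37 C, multiplexed with the pathway assay.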

[6] = qHTS assay to identify small molecule antagonists of the estrogen related receptor signaling pathway with the pleiotropic PPARgamma coactivator (PGC) from Tox21 10K library (AID 1224841; call rule not given here; note: actives are mostly falling curves and most rising ones were filed inactive; nearly all actives have a fitted effect of over 50% in size; note: potency is the fitted concentration of half-maximal effect)
Procedure, shortened: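 PGC/ERR cell line, 2,000 cells/well, pre-incubated 6 hours at 37 C, then exposed to compounds for 18 hours at 37 C; luciferase read with One-Glo luminescence after 30 min at room temperature.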

[7] = qHTS assay to identify small molecule agonists of the estrogen related receptor signaling pathway with the pleiotropic PPARgamma coactivator (PGC) from Tox21 10K library (AID 1224842); note: nearly all actives have a fitted effect of over 15% in size
Procedure, shortened: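 PGC/ERR reporter cell line, 2,000 cells per well, incubated 6 h at 37 C before 23 nL compound in DMSO was added. After 18 h at 37 C, One-Glo luminescence read following 30 min at room temperature.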

[8] = target: Thyrotropin receptor (Homo sapiens) (UniProt P16473); experiment: qHTS assay to identify small molecule agonists of the thyroid stimulating hormone receptor (TSHR) signaling pathway (AID 1224843; calls by dose curve; note: nearly all actives have a fitted effect of over 45% in size; note: potency is the fitted concentration of half-maximal effect)
Procedure, shortened: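 TSHR-HEK293 cells in agonist mode, 30 min room-temperature step, then cAMP measured by competitive HTRF (cAMP-d2 with anti-cAMP cryptate) after 1 h at room temperature. Tested at 15 concentrations in triplicate.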

[9] = qHTS assay to identify small molecule agonists of the constitutive androstane receptor (CAR) signaling pathway - cell viability counter screen (AID 1224836); note: nearly all actives have a fitted effect of over 45% in size; note: potency is the fitted concentration of half-maximal effect
Procedure, shortened: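 23 h treatment, 37 C, 5% CO2. Cell line: HepG2 stably expressing hCAR with a CYP2B6-2.2kb construct. Co-treatment: PK11195, 0.75 uM final. Read-out: CellTiter-Fluor fluorescence intensity.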

Measured: Potency

Thyrotropin receptor (Homo sapiens), sequence (P16473 whole entry, looked up): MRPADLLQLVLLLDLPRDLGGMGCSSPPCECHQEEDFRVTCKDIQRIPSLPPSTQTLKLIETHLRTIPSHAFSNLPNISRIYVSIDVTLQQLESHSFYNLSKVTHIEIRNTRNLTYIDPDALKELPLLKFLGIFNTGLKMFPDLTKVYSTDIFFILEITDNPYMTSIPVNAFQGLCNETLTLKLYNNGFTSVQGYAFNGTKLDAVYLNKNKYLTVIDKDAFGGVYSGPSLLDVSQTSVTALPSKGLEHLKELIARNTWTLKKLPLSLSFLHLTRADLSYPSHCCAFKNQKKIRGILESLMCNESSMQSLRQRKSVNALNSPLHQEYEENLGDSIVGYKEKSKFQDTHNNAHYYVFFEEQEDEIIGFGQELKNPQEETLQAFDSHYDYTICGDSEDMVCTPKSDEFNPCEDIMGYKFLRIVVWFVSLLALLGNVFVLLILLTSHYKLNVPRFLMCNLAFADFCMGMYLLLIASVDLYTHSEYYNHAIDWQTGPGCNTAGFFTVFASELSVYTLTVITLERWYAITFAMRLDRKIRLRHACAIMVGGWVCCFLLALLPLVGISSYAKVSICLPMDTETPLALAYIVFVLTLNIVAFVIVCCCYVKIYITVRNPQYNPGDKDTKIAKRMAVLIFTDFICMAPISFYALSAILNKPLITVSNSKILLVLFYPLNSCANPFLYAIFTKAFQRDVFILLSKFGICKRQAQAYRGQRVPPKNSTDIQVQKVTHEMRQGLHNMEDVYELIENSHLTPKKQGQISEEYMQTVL
Luciferin 4-monooxygenase (Photinus pyralis), sequence (P08659 whole entry, looked up): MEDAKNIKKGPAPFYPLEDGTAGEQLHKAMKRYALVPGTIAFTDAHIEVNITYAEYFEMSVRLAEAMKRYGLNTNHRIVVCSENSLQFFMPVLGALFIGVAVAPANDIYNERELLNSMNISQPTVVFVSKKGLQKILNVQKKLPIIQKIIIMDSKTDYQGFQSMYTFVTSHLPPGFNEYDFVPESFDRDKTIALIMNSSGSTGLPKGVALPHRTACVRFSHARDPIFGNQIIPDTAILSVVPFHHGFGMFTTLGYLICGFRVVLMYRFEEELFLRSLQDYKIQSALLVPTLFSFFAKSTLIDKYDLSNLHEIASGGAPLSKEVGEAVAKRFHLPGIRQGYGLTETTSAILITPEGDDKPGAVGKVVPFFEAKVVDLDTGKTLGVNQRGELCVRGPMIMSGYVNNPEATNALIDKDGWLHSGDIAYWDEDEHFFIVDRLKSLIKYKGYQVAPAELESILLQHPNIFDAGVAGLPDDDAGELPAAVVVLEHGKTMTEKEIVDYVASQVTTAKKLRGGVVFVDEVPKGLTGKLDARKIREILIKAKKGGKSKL
Nuclear receptor subfamily 1 group I member 3 (Homo sapiens), sequence (Q14994 whole entry, looked up): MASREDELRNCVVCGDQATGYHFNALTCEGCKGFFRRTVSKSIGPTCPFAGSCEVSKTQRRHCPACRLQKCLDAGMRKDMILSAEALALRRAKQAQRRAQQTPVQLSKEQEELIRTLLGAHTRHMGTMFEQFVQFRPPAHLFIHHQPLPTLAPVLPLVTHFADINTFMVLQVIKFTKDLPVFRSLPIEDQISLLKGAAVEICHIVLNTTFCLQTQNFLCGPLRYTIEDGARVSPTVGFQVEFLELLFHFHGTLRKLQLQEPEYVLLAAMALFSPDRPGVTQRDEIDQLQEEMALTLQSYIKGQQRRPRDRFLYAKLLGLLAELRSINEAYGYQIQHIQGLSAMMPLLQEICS

CCOP(=O)(OCC)OCC
not listed: [9]
inactive: all other assays above

CCCCOCCOC(C)=O
not listed: [5] | [9]
inactive: all other assays above

S=c1[nH]c2ccccc2[nH]1
54.6 µM (active) and inactive: [3]
not listed: [5] | [6]
inactive: all other assays above

Cc1cc(Cl)ccc1N=CN(C)C
not listed: [3] | [4] | [5]
inactive: all other assays above

O=[N+]([O-])c1ccc(Nc2ccccc2)cc1
active: [9] 48.9 µM | [2] 30.9 µM
not listed: [5]
inactive: all other assays above

N#Cc1cccnc1
not listed: [5] | [9]
inactive: all other assays above

OCCOCCO
inactive: [1] | [2] | [3] | [4] | [5]

CC(C)(O)C(=O)Nc1ccc([N+](=O)[O-])c(C(F)(F)F)c1
active: [6] 27.9 µM
not listed: [4] | [5]
inactive: all other assays above

CC(C)(c1ccccc1)c1ccc(O)cc1
active: [4] 27.1 µM and 13.7 µM | [8] 60.6 µM and 54.5 µM
not listed: [6] | [7]
inactive: all other assays above

CC(C)CON=O
not listed: [6] | [7] | [9]
inactive: all other assays above

CCC/C=N/O
inactive: [1] | [2] | [3] | [4]

CC(C)Nc1nc(Cl)nc(NC(C)C)n1
not listed: [9]
inactive: all other assays above

CCOP(=S)(OCC)SCn1c(=O)oc2cc(Cl)ccc21
inactive: [2] | [3] | [5] | [8]
active: [1] 38.2 µM | [4] 58.4 µM and 24.3 µM

CC(C)(c1ccccc1)c1ccc(O)c(C(C)(C)c2ccccc2)c1
active: [4] 7.7 µM | [6] 48.1 µM | [8] 54.5 µM
inactive: [1] | [7]

CCC(=O)Nc1ccc(Cl)c(Cl)c1
inactive: [1] | [2] | [3] | [4] | [5]

CCN(CC)C(=O)C(C)Oc1cccc2ccccc12 (centres undefined)
active: [4] 54.9 µM and 61.1 µM
inactive: [1] | [9] | [2] | [3]
inactive and 30.6 µM (active): [8]

CCOP(=O)(O)OCC (tested in a mixture with another compound)
inactive and 60.6 µM (active): [5]
inactive: [1]

COP(=S)(OC)Oc1ccc(Sc2ccc(OP(=S)(OC)OC)cc2)cc1
61.1 µM (active) and inactive: [4]
31.7 µM (active) and inactive: [1]
inactive: all other assays above

ClC(Cl)(Cl)c1ccccc1
not listed: [6] | [7] | [9]
inactive: all other assays above

N#CCCCCC#N
inactive: all assays above

C[C@]12CC[C@H]3[C@@H](CCC4=CC(=O)CC[C@@H]43)[C@@H]1CC[C@@H]2O
not listed: [6] | [7]
inactive: all other assays above

CCCCC(C#N)(Cn1cncn1)c1ccc(Cl)cc1 (centres undefined)
not listed: [5] | [8]
inactive: all other assays above

O=[N+]([O-])c1ccc(Cl)c([N+](=O)[O-])c1
active: [2] 22 µM and 17.2 µM | [3] 19.6 µM and 15.4 µM | [5] 49.3 µM and 27.3 µM
inactive: [1] | [4] | [7]

O=C1CCCO1
inactive: all assays above

CN(C)c1nc(=O)n(C2CCCCC2)c(=O)n1C
not listed: [6] | [7]
inactive: all other assays above

O=C(O)c1nn(Cc2ccc(Cl)cc2Cl)c2ccccc12
68.1 µM (active) and inactive: [6]
not listed: [5]
inactive: all other assays above

COP(=S)(OC)SCn1nnc2ccccc2c1=O
active: [1] 39.1 µM and 39.9 µM | [6] 61.1 µM
not listed: [4]
inactive: all other assays above

ClC(Cl)=C(Cl)C(Cl)=C(Cl)Cl
inactive: [1] | [2] | [5] | [8]
